47 compounds from PubChem BioAssay AID2685 (National Center for Advancing Translational Sciences (NCATS), 2010) can be followed below.

SMILES strings stand for the structures. The campaign covered roughly 320,000 compounds. About 2,100 (0.66%) were called active. Not shown: some 53% with an inconclusive outcome. The sample holds actives, similar compounds and a random draw of the others, so the mix is not that of the screen. The call rests on the fitted dose curve; in most records, active means well fitted inhibition curve with a large enough effect in the signal ratio, with a control signal flat (not every such curve was filed as active); inconclusive means small, poorly fitted or top-dose-only effect, or effect the other way, or a change in a side signal; inactive means flat fitted curve, though single readings scatter; the % refers to the signal ratio.
Potency means the concentration at half of the fitted maximal effect.

The assay in a line: qHTS Assay for Lipid Storage Modulators in Drosophila S3 Cells.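 On cell number change: cells counted by Cell Tracker Red CMTPX staining in the red channel.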 On lipid storage change, negative = inhibition: on the % scale 0 is the no-effect control and ±100 the full control effect. To be noted: BODIPY lipid droplet fluorescence, 18-24 h, cells fed with added oleic acid; cell number change: measured here: cell count max response; series mostly up to 46.1 µM; lipid storage change, negative = inhibition: at the top concentration. From the text: NIH Molecular Libraries Probe Production Centers Network [MLPCN] NIH Chemical Genomics Center [NCGC] MLPCN Grant: 1 R03 MH085686-01 Assay Submitter (PI): Beller, Mathias; Max-Planck-Institut fur Biophysikalische Chemie NCGC Assay Overview: Storing lipids as a reservoir for energy or the anabolism of elementary metabolites is a common feature of probably all cells and is conserved from bacteria to humans. The universal cellular lipid storage organelle is the so-called lipid storage droplet (LD). Although ubiquitous, LDs share a simple structure composed of a hydrophobic core that harbors the storage lipids, which is shielded by a droplet-specific phospholipid monolayer to which proteins are attached. The current model of LD biogenesis involves an incorporation of the lipid core into the membrane leaflets of the endoplasmic reticulum (ER) followed by a subsequent budding-like maturation of a LD, which ultimately pinches off. Once released, LD volume can increase by localized lipogenesis or fusion of existing droplet. Storage lipids are re-mobilized enzymatically by lipase activity. Lipase regulation in the adipocyte is heavily studied and involves multiple components including catecholamine signaling, the LD-associated proteins Perilipin and comparative gene identification (CGI-58) and at least two lipases named hormone sensitive lipase (HSL) and adipocyte triglyceride lipase (ATGL). LD regulation outside of the adipocyte is poorly understood and only few components are known. However, there is an urgent need to learn more about ectopic fat depots as mislocalized storage of lipids, for example in the liver or muscle, is an eminent health problem associated with insulin resistance or the metabolic syndrome. We developed a laser-scanning cytometer assay to enable 1,536-well screening and combined the results of the small molecules screen with an RNAi database based on lipid storage.
Triacsin C (Sigma-Aldrich T-4540), an inhibitor of long-chain fatty acyl CoA synthetase that blocks synthesis of triglycerides, was used as a positive control for lipid under-storage. A total of 23 nL of compound solution of different concentrations were transferred to the assay plates using a Kalypsys pin tool equipped with a 1,536-pin array containing 10-nL slotted pins (FP1S10, 0.457-mm diameter, 50.8 mm long; V&P Scientific). One microliter of oleic acid (400 uM) was added, and the plate was lidded with stainless steel rubber gasket lined lids containing pinholes. […] Fluorescence was detected by excitation of the fluorophores with a 488-nm laser on an Acumen Explorer (TTP Lab Tech). The total intensity in channel 2 (500-530 nm) reflected lipid droplet accumulation. Cells were detected using channel 3 (575-640 nm) with 5-um width and 100-um depth filters. The ratio of the number of objects in PMT channel 2 over the number of objects in PMT channel 3 was also calculated. Percent activity was computed relative to an internal control (100% inhibited lipid droplet deposition due to the presence of 20 uM Triacsin C), which was added to 32 wells/plate.
(In general: Quantitative high-throughput screening tests each substance at several concentrations.)
For `Cc1ccc(/C=N/NC(=O)c2ccc(C(=O)N/N=C/c3ccc(C)s3)o2)s1`, the “lipid storage change, negative = inhibition” value was -1.54% (inactive) and the cell number change was 10.7%.
As to `COC(=O)C(C)Sc1nnc(SC(C)C(=O)OC)s1` (stereo not drawn), the compound was classed as inactive and the cell number change came out at 26.4%.
For the compound `Cc1nnc(NC(=O)c2ccccc2Br)s1`, the “lipid storage change, negative = inhibition” value was 0.131% (inactive) and the cell number change is 8.15%.
On to `Cc1ccc(C(=O)N2CCN=C2SCc2ccc([N+](=O)[O-])cc2)cc1`, for which the “lipid storage change, negative = inhibition” value was 15.5% (inactive) and the cell number change was 4.98%.
With `CCCCn1nc(NS(=O)(=O)c2cccc3nonc23)c2cc3cccc(C)c3nc21`, the “lipid storage change, negative = inhibition” value is -12.1% (inactive).
Take `COc1ccc(Nc2ncc(C#N)c(N)n2)c(OC)c1`: the “lipid storage change, negative = inhibition” value was -12.5% (inactive) and the cell number change came out at 3.36%.
As to `Cc1ccc(C(=O)Nc2ccc(N3CCN(C)CC3)cc2)cc1C`, the compound was called inactive and the cell number change worked out at 4.5%.
`Cc1cc(C)cc(NC(=O)CSc2nc3ccccc3nc2N2CCCCC2)c1`: the “lipid storage change, negative = inhibition” value is 25% (inactive) and the cell number change amounted to 10.1%.
For the compound `CC(C)C[C@H](NC(=O)C1(c2ccccc2)CCN(C(=O)[C@H]2CSCN2C(=O)OC(C)(C)C)CC1)C(=O)O`, the “lipid storage change, negative = inhibition” value is -0.167% (inactive).
As to `Brc1ccc(-n2cccc2/C=N/n2cnnc2)cc1`, the compound was classed as inactive.
Take `O=C(CCCCC(=O)NCCCc1ccccc1)NCCCc1ccccc1`: the Potency was 20.6 µM (active) and the cell number change is -16.3%.
Regarding `OCC1(CCOc2ccccc2)CCN(Cc2ccccc2OC(F)F)CC1`, the compound was classed as inactive and the cell number change is 9.07%.
For `Cc1ccc(NC(=O)CCc2c(C)[nH]c(=O)c(C#N)c2C)cc1` the same measures were “inactive” and 16.2%.
For the compound `COc1ccc(CC(=O)NC2CCN(Cc3nnnn3C(C)(C)C)CC2)cc1OC`, the Potency was 2.59 µM (active) and the cell number change is -1.5%.
Take `CC1(C)CC2CC(C)(CN2C(=O)c2cccs2)C1` (stereo not drawn): the “lipid storage change, negative = inhibition” value is -0.663% (inactive) and the cell number change came to -7.87%.
As to `COCc1c(C(=O)N/N=C/c2c[nH]c3ccccc23)nnn1-c1nonc1N`, the Potency was 0.164 µM (active) and the cell number change is -1.35%.
For the compound `C=CCn1c(=O)c(C(=O)Nc2ccccc2C)c(O)c2ccccc21`, the Potency is 18.4 µM (active) and the cell number change is -12.3%.
As for `O=C(c1cc(C2CC2)nn1-c1ccccc1)N1CCN(S(=O)(=O)c2ccccc2)CC1`, the Potency is 16.4 µM (active) and the cell number change was -11.8%.
Turning to `COc1cccc(NC(=O)C(C)Sc2nnc(C3CC3)n2C2CC2)c1` (stereo not drawn), the compound was classed as inactive and the cell number change came out at -1.32%.
Regarding `O=C(CSc1ccc(Cl)cc1)Nc1cccc(-c2nc3ncccc3o2)c1`, the Potency is 1.3 µM (active) and the cell number change was -12.7%.
Consider `O=C(c1ccc(CS(=O)Cc2ccccc2Cl)o1)N1CCN(c2ccccn2)CC1` (stereo not drawn), for which the compound was classed as inactive.
As for `CN(Cc1ccccc1)c1nc2c(c(=O)[nH]c(=O)n2C)n1C`, the “lipid storage change, negative = inhibition” value was 3.79% (inactive) and the cell number change was -14.1%.
Regarding `COc1cccc(Oc2cn[nH]c2-c2ccc(OCC(=O)NN)cc2O)c1`, the “lipid storage change, negative = inhibition” value is 18.3% (inactive) and the cell number change is 0.872%.
For `NC(=NCCc1ccccc1)NS(=O)(=O)c1ccccc1` the same measures were 5.72% (inactive) and 16.5%.
As to `Cc1ccc(N2C(=O)N3[C@H](c4cccc(C)c4)[C@@H]4C(=O)N(Cc5ccccc5)C(=O)[C@@H]4[C@]3(C)C2=O)cc1`, the “lipid storage change, negative = inhibition” value is 7.22% (inactive) and the cell number change came to -18.1%.
On to `O=C(O)c1ccccc1NC(=O)C1CCCO1` (stereo not drawn), for which the Potency was 23.1 µM (active) and the cell number change is -12.3%.
As for `CN(CCCC1CCCC1)C(=O)c1cc(COc2ccc(F)cc2F)on1`, the “lipid storage change, negative = inhibition” value was -23.9% (inactive) and the cell number change is 15.8%.
For the compound `CCN1CCc2c(sc(NC(=O)c3ccc4ccccc4c3)c2C(N)=O)C1`, the cell number change was -8.56% and the lipid storage change, negative = inhibition is -25.3% [at 0.369 µM] (inactive).
Consider `CC(=O)N1CCN(S(=O)(=O)c2c(C)n(C)c(=O)n(C)c2=O)CC1`, for which the “lipid storage change, negative = inhibition” value was -16.5% (inactive) and the cell number change is 5.18%.
For `Cc1nn(C)c(=S)n1-c1ccc(Cl)cc1` the same measures were -1.67% (inactive) and 4.59%.
`COc1ccc(-n2ncc3c2CC(C)(C)CC3NC(=O)c2ccnn2C)cc1` (stereo not drawn): the Potency was 14.6 µM (active) and the cell number change amounted to -19.1%.
With `CN1C(CC(=O)c2ccccc2)CCCC1CC(O)c1ccccc1` (stereo not drawn), the Potency is 18.4 µM (active) and the cell number change is -3.64%.
For the compound `Cc1ccc(C(=O)c2c(NC(=O)CSc3nnc(N)s3)sc3c2CCCC3)cc1`, the Potency is 18.4 µM (active) and the cell number change was -2.02%.
On to `O=C(NNC(=O)c1ccc2ccccc2c1O)Nc1ccc(F)cc1`, for which the “lipid storage change, negative = inhibition” value is -1.42% (inactive) and the cell number change amounted to 22.7%.
As to `COc1ccc(CN2CCCCC2C)cc1C` (stereo not drawn), the “lipid storage change, negative = inhibition” value is -3.51% (inactive) and the cell number change was 16%.
The like results for `CC(=O)/C=C\c1ccccc1OC(=O)c1cc2ccccc2oc1=O` were, in that order, -11.6% (inactive) and -9.71%.
For `COc1ccc(/C=N/NC2=NCCCCC2)cc1`, the compound was called inactive.
In the case of `O=C(NC1CCCCC1)N(CCN1CCCC1)Cc1cc2cc3c(cc2[nH]c1=O)OCCO3`, the call was inactive.
In the case of `C/C(=N\NC(=O)c1c([N+](=O)[O-])c(C)nn1C)c1ccc(NC(=O)C2CCCC2)cc1`, the “lipid storage change, negative = inhibition” value is -5.01% (inactive) and the cell number change was 5.28%.
For `CCOC(=O)c1c[nH]c2c(C)cc(C)cc2c1=O` the same measures were -5.71% (inactive) and -13.9%.
For `c1ccc(N2CCN(CCc3nnc4n3CCCCC4)CC2)cc1`, the compound was classed as inactive and the cell number change was found to be 1.29%.
`O=C(CN1C(=O)/C(=C2\SC(=S)N(C3CCS(=O)(=O)C3)C2=O)c2ccccc21)Nc1ccccc1` (stereo not drawn): the call was inactive and the cell number change turned out to be -3.03%.
On to `CC1=CC(C)C2C(=O)N(c3ccccc3)NC(=O)C2C1` (stereo not drawn), for which the “lipid storage change, negative = inhibition” value is 8.05% (inactive) and the cell number change is 6.7%.
For `COc1cc(NC(=O)c2ccccc2)ccc1NC(=O)c1cc2ccccc2o1` the same measures were -2.66% (inactive) and -16.3%.
Turning to `CCC1(C)CC(CC(=O)O)(c2ccccc2OC)CCO1` (stereo not drawn), the Potency is 29.1 µM (active) and the cell number change is -13.5%.
As for `COc1cc(/C=C/c2noc(-c3ccccc3O)n2)ccc1OC(C)=O`, the “lipid storage change, negative = inhibition” value was -1.96% (inactive) and the cell number change stood at 8.42%.
For `O=C(CSc1ncnc2nc[nH]c12)c1ccc(Cl)cc1` the same measures were 4.43% (inactive) and -11.7%.
